Assay results reported in the supplement of paper PMC10127200.
Counter-ions that a name gives are not always drawn.

Columns and labels:
Test in all cases: Euclidean distance of Cell Painting phenotypic profile (signed KS, 77 features) to DMSO centroid (dimensionless distance); higher = stronger phenotypic change vs DMSO (phenoactivity)
Conditions in all cases: 48 h; 5 or 10 uM (library dependent)
786-O = test system: 786-O
Summary of the method: (§1)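 Harmony extracted 77 features from 20X confocal images (9 fields/well) of stained cells, scoring each as a signed Kolmogorov-Smirnov statistic against same-plate vehicle wells. The cells, five cancer lines and a healthy fibroblast line, had received library compounds for 48 h at 10 or 5 uM depending on library, with 0.1% DMSO final. Phenoactivity is the Euclidean distance from each plate-position-corrected, correlation-weighted, top-dose replicate-averaged profile to the median vehicle profile.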

A549 = test system: A549
Summary of the method: as §1

DU145 = test system: DU145
Summary of the method: as §1

FB = test system: FB
Summary of the method: as §1

HEPG2 = test system: HEPG2
Summary of the method: as §1

OVCAR4 = test system: OVCAR4
Summary of the method: as §1

O=c1[nH]c2ccccc2n1C1CCN(CCCC(c2ccc(F)cc2)c2ccc(F)cc2)CC1 [Pimozide]
Euclidean distance (786-O): 1.83
Euclidean distance (A549): 3.09
Euclidean distance (DU145): 1.3
Euclidean distance (FB): 1.12
Euclidean distance (HEPG2): 0.874
Euclidean distance (OVCAR4): 0.955

NCCc1c[nH]c2ccc(O)cc12 [Serotonin HCl]
Euclidean distance (786-O): 1.02
Euclidean distance (A549): 0.797
Euclidean distance (DU145): 1.01
Euclidean distance (FB): 1.12
Euclidean distance (HEPG2): 0.38
Euclidean distance (OVCAR4): 1.71

COc1cc([C@@H]2c3cc4c(cc3[C@H](O)[C@H]3COC(=O)[C@@H]23)OCO4)cc(OC)c1OC [Picropodophyllin (PPP)]
Euclidean distance (786-O): 3.35
Euclidean distance (A549): 2.64
Euclidean distance (DU145): 4.34
Euclidean distance (FB): 2.74
Euclidean distance (HEPG2): 3.95
Euclidean distance (OVCAR4): 3.14

Cc1cccc([C@H](C)c2c[nH]cn2)c1C [Dexmedetomidine]
Euclidean distance (786-O): 0.401
Euclidean distance (A549): 0.732
Euclidean distance (DU145): 0.547
Euclidean distance (FB): 0.876
Euclidean distance (HEPG2): 0.546
Euclidean distance (OVCAR4): 1.12

Cl[TeH]1(Cl)(Cl)OCCO1.N
Euclidean distance (786-O): 1.48
Euclidean distance (A549): 1.83
Euclidean distance (DU145): 2.01
Euclidean distance (FB): 1.31
Euclidean distance (HEPG2): 1.27
Euclidean distance (OVCAR4): 2.09

COc1ccc2c(c1)[C@]13CCCC[C@@H]1[C@H](C2)N(C)CC3 [Dextromethorphan hydrobromide hydrate]
Euclidean distance (786-O): 1.3
Euclidean distance (A549): 1.32
Euclidean distance (DU145): 0.854
Euclidean distance (FB): 1.76
Euclidean distance (HEPG2): 1.11
Euclidean distance (OVCAR4): 1.39

CN(C)C(=O)Oc1cccc([N+](C)(C)C)c1 [Neostigmine Bromide]
Euclidean distance (786-O): 1.45
Euclidean distance (A549): 0.931
Euclidean distance (DU145): 0.914
Euclidean distance (FB): 0.963
Euclidean distance (HEPG2): 0.858
Euclidean distance (OVCAR4): 1.53

COc1cc2c(cc1OC)C1CC(=O)C(CC(C)C)CN1CC2 (centres undefined) [Tetrabenazine (Xenazine)]
Euclidean distance (786-O): 0.961
Euclidean distance (A549): 1.86
Euclidean distance (DU145): 0.948
Euclidean distance (FB): 1.12
Euclidean distance (HEPG2): 1.74
Euclidean distance (OVCAR4): 1.45

NC(=O)CN1CCCC1=O [Piracetam]
Euclidean distance (786-O): 1.42
Euclidean distance (A549): 0.813
Euclidean distance (DU145): 0.735
Euclidean distance (FB): 1.08
Euclidean distance (HEPG2): 0.792
Euclidean distance (OVCAR4): 1.01

C[C@]12CCC(=O)C[C@@H]1CC[C@@H]1[C@@H]2CC[C@]2(C)[C@@H](O)CC[C@@H]12 [Dihydrotestosterone(DHT)]
Euclidean distance (786-O): 1.54
Euclidean distance (A549): 0.944
Euclidean distance (DU145): 0.925
Euclidean distance (FB): 0.775
Euclidean distance (HEPG2): 0.429
Euclidean distance (OVCAR4): 0.677

COC(=O)C1=CCCN(C)C1 [Arecoline HBr]
Euclidean distance (786-O): 0.921
Euclidean distance (A549): 0.978
Euclidean distance (DU145): 1.03
Euclidean distance (FB): 1.12
Euclidean distance (HEPG2): 0.958
Euclidean distance (OVCAR4): 1.12

COc1cc(OC)c(OC)cc1C=O [Asaraldehyde]
Euclidean distance (786-O): 1.25
Euclidean distance (A549): 0.833
Euclidean distance (DU145): 0.776
Euclidean distance (FB): 1.31
Euclidean distance (HEPG2): 1.73
Euclidean distance (OVCAR4): 1.06

C[C@H]1CNCCc2ccc(Cl)cc21 [Lorcaserin HCl]
Euclidean distance (786-O): 1.56
Euclidean distance (A549): 0.972
Euclidean distance (DU145): 1.3
Euclidean distance (FB): 0.956
Euclidean distance (HEPG2): 1.2
Euclidean distance (OVCAR4): 0.917

CC[C@H](C)[C@H]1O[C@]2(C=C[C@@H]1C)C[C@@H]1C[C@@H](C/C=C(\C)[C@@H](O[C@H]3C[C@H](OC)[C@@H](O[C@H]4C[C@H](OC)[C@@H](O)[C@H](C)O4)[C@H](C)O3)[C@@H](C)/C=C/C=C3\CO[C@@H]4[C@H](O)C(C)=C[C@@H](C(=O)O1)[C@]34O)O2.CO[C@H]1C[C@H](O[C@H]2[C@H](C)O[C@@H](O[C@@H]3/C(C)=C/C[C@@H]4C[C@@H](C[C@]5(C=C[C@H](C)[C@@H](C(C)C)O5)O4)OC(=O)[C@@H]4C=C(C)[C@@H](O)[C@H]5OC/C(=C\C=C\[C@@H]3C)[C@]54O)C[C@@H]2OC)O[C@@H](C)[C@@H]1O [Avermectin B1]
Euclidean distance (786-O): 1.43
Euclidean distance (A549): 2.77
Euclidean distance (DU145): 1.59
Euclidean distance (FB): 1.1
Euclidean distance (HEPG2): 1.38
Euclidean distance (OVCAR4): 1.76

COc1cc(-n2c(=S)[nH]c3ccccc3c2=O)c(Cl)cc1Cl [Mdivi-1]
Euclidean distance (786-O): 1.11
Euclidean distance (A549): 1.02
Euclidean distance (DU145): 0.97
Euclidean distance (FB): 1.3
Euclidean distance (HEPG2): 0.841
Euclidean distance (OVCAR4): 0.792

NCC1(CC(=O)O)CCCCC1 [Gabapentin HCl]
Euclidean distance (786-O): 0.807
Euclidean distance (A549): 0.703
Euclidean distance (DU145): 0.806
Euclidean distance (FB): 0.665
Euclidean distance (HEPG2): 0.483
Euclidean distance (OVCAR4): 0.892

CC(=O)[C@H]1CC[C@H]2[C@@H]3CC[C@H]4C[C@H](O)CC[C@]4(C)[C@H]3CC[C@]12C [Allopregnanolone]
Euclidean distance (786-O): 0.735
Euclidean distance (A549): 0.818
Euclidean distance (DU145): 1.1
Euclidean distance (FB): 1.22
Euclidean distance (HEPG2): 0.709
Euclidean distance (OVCAR4): 1.64

O=C(O)CCCc1ccc(N(CCCl)CCCl)cc1 [Chloroambucil]
Euclidean distance (786-O): 2.21
Euclidean distance (A549): 1.7
Euclidean distance (DU145): 0.964
Euclidean distance (FB): 1.7
Euclidean distance (HEPG2): 0.893
Euclidean distance (OVCAR4): 1.49

CCCN1C[C@H](CSC)C[C@@H]2c3cccc4[nH]cc(c34)C[C@H]21 [Pergolide mesylate]
Euclidean distance (786-O): 0.662
Euclidean distance (A549): 0.713
Euclidean distance (DU145): 1.01
Euclidean distance (FB): 0.92
Euclidean distance (HEPG2): 2.27
Euclidean distance (OVCAR4): 1.02

Cc1cc2c(C(C)C)c(O)c(O)c(C=O)c2c(O)c1-c1c(C)cc2c(C(C)C)c(O)c(O)c(C=O)c2c1O [Gossypol]
Euclidean distance (786-O): 2.34
Euclidean distance (A549): 2.66
Euclidean distance (DU145): 0.576
Euclidean distance (FB): 1.05
Euclidean distance (HEPG2): 0.654
Euclidean distance (OVCAR4): 1.74

O=C(CBr)N1CC([N+](=O)[O-])([N+](=O)[O-])C1
Euclidean distance (786-O): 0.949
Euclidean distance (A549): 1.3
Euclidean distance (DU145): 0.88
Euclidean distance (FB): 0.833
Euclidean distance (HEPG2): 0.776
Euclidean distance (OVCAR4): 0.926

CC(C)[C@]12O[C@H]1[C@@H]1O[C@]13[C@]1(O[C@H]1C[C@H]1C4=C(CC[C@@]13C)C(=O)OC4)[C@@H]2O [Triptolide (PG490)]
Euclidean distance (786-O): 3.96
Euclidean distance (A549): 3.27
Euclidean distance (DU145): 3.16
Euclidean distance (FB): 4.12
Euclidean distance (HEPG2): 2.73
Euclidean distance (OVCAR4): 3.81

C[C@H]1CCC/C=C/[C@@H]2C[C@H](O)C[C@H]2[C@H](O)/C=C/C(=O)O1 [Brefeldin A]
Euclidean distance (786-O): 3.77
Euclidean distance (A549): 3.61
Euclidean distance (DU145): 4.53
Euclidean distance (FB): 4.79
Euclidean distance (HEPG2): 4.54
Euclidean distance (OVCAR4): 3.85

C[C@]12CC[C@@H](O)C[C@@H]1CC[C@@H]1[C@@H]2CC[C@]2(C)C(=O)CC[C@@H]12 [Androsterone]
Euclidean distance (786-O): 1.51
Euclidean distance (A549): 0.773
Euclidean distance (DU145): 1.2
Euclidean distance (FB): 1.28
Euclidean distance (HEPG2): 0.665
Euclidean distance (OVCAR4): 1.07

CC1(C)C(C=C(Cl)Cl)C1C(=O)OCc1cccc(Oc2ccccc2)c1 (centres undefined) [Permethrin]
Euclidean distance (786-O): 1.12
Euclidean distance (A549): 0.946
Euclidean distance (DU145): 1.16
Euclidean distance (FB): 0.816
Euclidean distance (HEPG2): 0.999
Euclidean distance (OVCAR4): 1.43

NCCCNCCSP(=O)(O)O [Amifostine]
Euclidean distance (786-O): 2.98
Euclidean distance (A549): 1.18
Euclidean distance (DU145): 1.66
Euclidean distance (FB): 1.8
Euclidean distance (HEPG2): 1.22
Euclidean distance (OVCAR4): 1.31

O=[N+]([O-])C(Br)(CO)CO [Bronopol]
Euclidean distance (786-O): 1.36
Euclidean distance (A549): 1.03
Euclidean distance (DU145): 1.02
Euclidean distance (FB): 0.825
Euclidean distance (HEPG2): 0.735
Euclidean distance (OVCAR4): 1.59

Cc1ccc(/N=C/N(C)/C=N/c2ccc(C)cc2C)c(C)c1 [Amitraz]
Euclidean distance (786-O): 0.966
Euclidean distance (A549): 0.885
Euclidean distance (DU145): 0.902
Euclidean distance (FB): 0.718
Euclidean distance (HEPG2): 0.47
Euclidean distance (OVCAR4): 0.684

CC[C@H]1[C@@H]2C[C@H]3[C@@H]4N(C)c5ccccc5[C@]45C[C@@H]([C@@H]2[C@H]5O)N3[C@@H]1O [Ajmaline]
Euclidean distance (786-O): 1.39
Euclidean distance (A549): 0.849
Euclidean distance (DU145): 1.04
Euclidean distance (FB): 0.914
Euclidean distance (HEPG2): 0.486
Euclidean distance (OVCAR4): 1.05
